Source: PubChem BioAssay (National Center for Advancing Translational Sciences (NCATS))
Shiga inhibitor = blocks Shiga toxin action in Vero cells | Vero cells, Shiga toxin protein synthesis inhibition reporter | hit rate 9.2% among 290,000 | AID 2315 | inhibition, % at 38.7 µM; in the data active means inhibition mostly above about 28%, no sharp cut-off; inactive means mostly below about 43%; further: 0% is about no effect
NS1 inh = blocks influenza NS1 protein function; hit rate 0.4% among 270,000; AID 2326; Potency, µM (top dose mostly 46.1 µM), without a hit: top-dose activity, positive = more growth; calls by dose curve; further: potency means the concentration at half of the fitted maximal effect; actives are rising curves; nearly all actives have a fitted effect of over 50% in size
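In this qHTS, NS1 from influenza A is expressed in budding yeast, where it slows growth. Cells are switched from glucose to 2% galactose medium (pH 6.0, -URA), treated with compound, and growth recovery is read at OD600.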
Pf growth 96h = P. falciparum growth inhibition at 96 hours; P. falciparum luciferase reporter growth, 96 h; Potency, µM (highest dose often 28.7 µM), inactives show at the highest dose activity change, negative = inhibition, most hits filed as inhibitors; hit rate 6.9% among 320,000; AID 504834; further: potency means the concentration at half of the fitted maximal effect; on the % scale 0 is the no-effect control and ±100 the full control effect
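Compounds incubated with erythrocytes infected by luciferase-expressing P. falciparum (2% hematocrit, 0.05% parasitemia final) for 96 hours, 37 C in 5% CO2. Growth inhibition scored as decreased luciferase luminescence.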
Pf growth 48h = inhibits P. falciparum growth in the first generation, 48 h; P. falciparum luciferase growth in erythrocytes, 48 h; Potency, µM (doses to about 28.7 µM), without a hit: at the top dose activity change, negative = inhibition, most hits filed as inhibitors; hit rate 5.9% among 310,000; AID 504832; further: potency means the concentration at half of the fitted maximal effect; on the % scale 0 is the no-effect control and ±100 the full control effect
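Here the parasites carry a stable luciferase gene and grow inside erythrocytes in Albumax-based RPMI medium with compound for one erythrocytic cycle. Activity is scored as loss of luminescent signal.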
CHX counter = counter-screen hit for Shiga toxin inhibitors, cycloheximide; cell reporter, cycloheximide protein synthesis inhibition counterscreen; max response, %; hit rate 12% among 300,000; AID 2314; in the data active means max response mostly above about 13%, no sharp cut-off; inactive means mostly below about 14%; further: read at 38.3 µM for the half of the compounds with a filed dose; 0% is about no effect
Sm TGR block = S. mansoni TGR enzyme inhibition. Q962Y6. purified TGR, DTNB reduction, TNB absorbance 405 nm. Potency, µM (doses to about 114 µM), without a hit: top-dose activity change, negative = inhibition, most hits filed as inhibitors. hit rate 3% among 360,000. AID 485364; further: potency means the concentration at half of the fitted maximal effect; on the % scale 0 is the no-effect control and ±100 the full control effect; nearly all actives have a fitted effect of over 60% in size
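TGR 20 nM + NADPH 100 uM (dispensed conc.), cpd preinc 15 min RT; start with NADPH (500 uM addition) then DTNB (15 mM addition). Kinetic TNB absorbance, 405 nm filter. Four-parameter Hill fit across titration.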
Starred values were filed as active, the others as inactive; [ ] = dose if it differs, or a comment. A selection: hits, their analogues and other compounds. The true share with any hit is near 21%. Unless noted, the call rests on the fitted dose curve; in most records, active means well fitted curve in the direction sought with a large enough effect; inconclusive means small, poorly fitted or top-dose-only effect, or another doubt; inactive means no such curve, though single readings can be large; an effect the other way counts as inactive or inconclusive.

What do the screens show for `Cc1c2cnn(CC(=O)N3CCC4(CC3)OCCO4)c(=O)c2c(C)n1Cc1cccc(Cl)c1`?
Shiga inhibitor: -4.8; NS1 inh: 7.1%; Pf growth 96h: inconclusive; Pf growth 48h: 12.2%; CHX counter: 9.0; Sm TGR block: -13.2%

What do the screens show for `CC(=O)c1cccc(Nc2cc(C)nc3ccc(C)cc23)c1`?
Shiga inhibitor: 4.6; NS1 inh: -0.4%; Pf growth 96h: inconclusive; Pf growth 48h: 4.15µM*; CHX counter: 6.6; Sm TGR block: 9.3%

Results for COc1ccc(-n2c(C)nc3c(cnn3-c3ccc(C)c(C)c3)c2=O)cc1 ?
Shiga inhibitor: -1.0; NS1 inh: -90.2%; Pf growth 96h: 10.4µM*; CHX counter: 1.3; Sm TGR block: 0.7%

What do the screens show for `CC(C)c1ccc(NC(=O)c2cc(S(=O)(=O)N3CCCCC3)cn2C)cc1`?
Sm TGR block: -3.8%

What do the screens show for `O=C(N/N=C/c1c(O)n(Cc2ccco2)c(=O)[nH]c1=O)c1ccccc1`?
Shiga inhibitor: 79.9; NS1 inh: -2.0%; Pf growth 96h: 26.5%; Pf growth 48h: 22.4%; CHX counter: 33.7*; Sm TGR block: -34.3%

What do the screens show for `Cc1cc(C)c2c(n1)nn1c(NCCCn3ccnc3)cc(C)nc21`?
Shiga inhibitor: 3.2; NS1 inh: -9.4%; Pf growth 96h: inconclusive; Pf growth 48h: 10.4%; CHX counter: -5.3; Sm TGR block: 11.5%

Results for Oc1ccc(-c2cnns2)c(O)c1 ?
Shiga inhibitor: -3.9; NS1 inh: 11.2%; Pf growth 96h: 11.7µM*; Pf growth 48h: 10.4µM*; CHX counter: -1.9; Sm TGR block: 79.4µM*

What do the screens show for `CN1CCC[C@@H]1c1cccnc1.O=C(O)c1ccccc1O.O=C([OH2+])c1ccccc1O.O=C([OH2+])c1ccccc1O.O=C([OH2+])c1ccccc1O.[Mn]`?
NS1 inh: -6.2%

Results for COc1ccc(C(Nc2cc(C)ccn2)c2ccc3ccc(C)nc3c2O)cc1 (configuration not stated) ?
Shiga inhibitor: 13.0; NS1 inh: 22.5%; Pf growth 96h: -11.2%; Pf growth 48h: inconclusive; CHX counter: -1.0; Sm TGR block: 0.398µM*

How did CCOC(=O)C1(CCOC)CCN(Cc2cccc(OCc3ccccc3)c2)CC1 do in these assays?
Shiga inhibitor: -3.2; NS1 inh: 5.0%; Pf growth 96h: inconclusive; Pf growth 48h: inconclusive; CHX counter: -1.6; Sm TGR block: 7.4%

Results for CCN(Cc1ccccc1)C(=O)C1CCN(S(=O)(=O)c2ccc3c(c2)OCCO3)CC1 ?
Shiga inhibitor: -4.0; NS1 inh: 7.4%; Pf growth 96h: 13.1µM*; Pf growth 48h: inconclusive; CHX counter: 0.9; Sm TGR block: 0.1%

How did Cn1ccc2c(OCC(=O)Nc3cc(C(F)(F)F)ccc3Cl)cccc2c1=O do in these assays?
Sm TGR block: -4.4%

What do the screens show for `Cc1cc(C)c(C(=O)N2CCCC(Nc3ccc(C)c(C)c3)C2)o1` (configuration not stated)?
Shiga inhibitor: -9.6; NS1 inh: -9.5%; Pf growth 96h: inconclusive; Pf growth 48h: -19.5%; CHX counter: 4.9; Sm TGR block: -6.2%

What do the screens show for `CCN1CCN(C(=S)NCCc2ccccc2)CC1`?
Shiga inhibitor: 43.2*; NS1 inh: -9.7%; Pf growth 96h: 37.8%; Pf growth 48h: 48.6%; CHX counter: 24.4*; Sm TGR block: 0.4%

Results for Cc1cc(C)cc(C(=O)Nc2ccc(NC(=O)c3cccs3)cc2)c1 ?
Shiga inhibitor: 10.4; NS1 inh: -1.7%; Pf growth 96h: 3.7%; Pf growth 48h: inconclusive; CHX counter: -1.1; Sm TGR block: -9.9%

How did Cc1ccc(NC(=O)c2ccc3c(c2)NC(=O)c2ccccc2S3)cc1 do in these assays?
Sm TGR block: 2.7%

Results for COc1cccc(N(C(=O)Cn2nnc(-c3ccc(C)o3)n2)C(C(=O)NC(C)(C)C)c2cccs2)c1 (configuration not stated) ?
Shiga inhibitor: -6.3; NS1 inh: -14.5%; Pf growth 96h: -18.9%; Pf growth 48h: 13.1µM*; CHX counter: -1.8; Sm TGR block: 3.7%

How did COc1ccc(Nc2nnc(SCC(=O)/C=C3/N(C)c4ccccc4C3(C)C)s2)cc1 do in these assays?
Shiga inhibitor: 7.6; NS1 inh: 15.0%; Pf growth 96h: 7.38µM*; Pf growth 48h: 9.28µM*; CHX counter: -3.0; Sm TGR block: -15.8%

Results for O=S(=O)(c1ccc(F)cc1)N1CCN(c2ncccn2)CC1 ?
Shiga inhibitor: -0.9; NS1 inh: -65.6%; Pf growth 96h: 4.4%; Pf growth 48h: 2.08µM*; CHX counter: -2.2; Sm TGR block: 8.2%

Results for CCN(CC(=O)NCc1ccc(Cl)cc1)C(=O)c1ccc(S(=O)(=O)NCc2ccco2)cc1 ?
Shiga inhibitor: 66.8*; NS1 inh: 2.1%; Pf growth 96h: 3.7%; Pf growth 48h: -10.4%; CHX counter: 59.0*; Sm TGR block: -16.4%

How did CN(C)C(=O)Oc1cccc(-c2cn3cc(Cl)ccc3n2)c1 do in these assays?
Shiga inhibitor: 57.9*; NS1 inh: -11.3%; Pf growth 96h: 213.3%; Pf growth 48h: 142.8%; CHX counter: 43.1*; Sm TGR block: -0.1%

Results for CCCCn1c(N)c(-c2nc3ccccc3o2)c2c([N+](=O)[O-])nn(CC)c(=O)c21 ?
Shiga inhibitor: -6.1; NS1 inh: 6.6%; Pf growth 96h: -5.5%; Pf growth 48h: -3.7%; CHX counter: -0.8; Sm TGR block: -1.7%

What do the screens show for `CCSC1=C(C#N)C(c2ccc(C)o2)CC(=O)N1` (configuration not stated)?
Shiga inhibitor: 11.2; NS1 inh: -6.3%; Pf growth 96h: 28.3%; Pf growth 48h: 1.2%; CHX counter: 0.3; Sm TGR block: -31.5%

Results for COc1ccc(C(=O)NCc2ccccn2)cc1[N+](=O)[O-] ?
Shiga inhibitor: -1.3; Pf growth 96h: 39.2%; Pf growth 48h: -12.5%; CHX counter: 0.7; Sm TGR block: 1.7%

What do the screens show for `COc1ccc(S(=O)(=O)N2CCCCC2)cc1NC(=O)CCNC(=O)c1ccc(Br)cc1`?
Pf growth 96h: 8.9%; Pf growth 48h: 8.7%; Sm TGR block: 3.8%

What do the screens show for `COc1ccc(OC)c(CCNC(=O)c2cccc(NC(=O)C3=C(C)OCCS3)c2)c1`?
Shiga inhibitor: -12.9; NS1 inh: -19.4%; Pf growth 96h: 23.1%; Pf growth 48h: inconclusive; CHX counter: -11.5; Sm TGR block: -10.6%

Results for O=C(COc1ccccc1Cl)Nc1ccc(C(=O)O)cc1NC(=O)COc1ccccc1Cl ?
Shiga inhibitor: 16.1; NS1 inh: 12.0%; Pf growth 96h: 6.57µM*; Pf growth 48h: 1.4%; CHX counter: 9.5; Sm TGR block: 4.2%

What do the screens show for `O=S(=O)(c1ccccc1)c1nnn2c1nc(NC1CCCCC1)c1sccc12`?
Sm TGR block: -0.6%

Results for Cn1c(/C(C#N)=C/c2ccncc2)nc2ccccc21 ?
Shiga inhibitor: 18.0; NS1 inh: 4.5%; Pf growth 96h: 6.9%; Pf growth 48h: -4.1%; CHX counter: 6.8

What do the screens show for `CCOC(=O)N1C(=O)[C@](CC)(c2ccccc2)N1C(=O)OCC`?
Shiga inhibitor: 9.2; NS1 inh: -5.8%; Pf growth 96h: 2.9%; Pf growth 48h: 10.1%; CHX counter: 19.3*; Sm TGR block: 2.82µM*

How did CC(C)(C)C(=O)NC1(C(F)(F)F)NC(=O)N(Cc2ccccc2)C1=O (configuration not stated) do in these assays?
Shiga inhibitor: 8.9; NS1 inh: 6.3%; Pf growth 96h: 8.7%; Pf growth 48h: 9.8%; CHX counter: 4.1; Sm TGR block: 14.2%
